# PubChem BioAssay (NCATS)
# Records with an inconclusive call do not appear. The source made the active and inactive calls. The call rests on the fitted dose curve; in most records, active means well fitted curve in the direction sought with a large enough effect; inconclusive means small, poorly fitted or top-dose-only effect, or another doubt; inactive means no such curve, though single readings can be large; an effect the other way counts as inactive or inconclusive.
# Assay: Quantitative High-Throughput drug screen in 47 multiple myeloma cell lines against the NCATS MIPE library collection: KMM1_JCRB cell viability assay (AID 1918960); further: nearly all actives have a fitted effect of over 30% in size
# Conditions: KMM1 myeloma viability, CellTiter-Glo ATP luminescence, 48 h; series mostly up to 45.8 µM; viability (% of DMSO): at the top concentration
# Procedure, shortened: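 Viability screen: myeloma cells (500/well) incubated 48 h at 37 °C, humidified 5% CO2, with pinned library compounds; CellTiter-Glo added, luminescence read; DMSO wells set 100%, medium-only wells 0%.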
# Potency means the concentration at half of the fitted maximal effect.
Compound,viability (% of DMSO),Potency
CC(=O)Oc1ccccc1C(=O)O,127% (inactive),
CCc1ccc(CCOc2ccc(CC3SC(=O)NC3=O)cc2)nc1 (configuration not stated),106% (inactive),
CNC(=O)c1ccc(N2C(=S)N(c3ccc(C#N)c(C(F)(F)F)c3)C(=O)C2(C)C)cc1F,,9.35 µM (active)

# Assay: Quantitative High-Throughput drug screen in 47 multiple myeloma cell lines against the NCATS MIPE library collection: Karpas417_ECACC cell viability assay (AID 1918961)
# Conditions: Karpas417 myeloma viability, CellTiter-Glo ATP luminescence, 48 h; viability (% of DMSO): at 45.8 µM (top of the series) unless noted
# Procedure, shortened: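 CellTiter-Glo luminescence (ATP) after 48 h compound exposure, 37C/5% CO2; 500 cells/well; MIPE 4.0 approved/investigational drugs pinned in; DMSO = 100%, media only = 0% viability.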
Compound,viability (% of DMSO),Potency
O=C1CCCC2=C1C(c1[nH]ncc1Cl)N=C(Nc1nc3ccccc3o1)N2 (configuration not stated),270% (inactive),
CC[C@@H](C)[C@H](NC(=O)[C@H](CC1CCCCC1)NC(=O)c1ccno1)C(=O)N1CCC2(CCc3ccccc32)CC1,124% (active),
COc1cc(F)c(F)c(Nc2ccc(I)cc2F)c1NS(=O)(=O)C1(C[C@H](O)CO)CC1,,16.6 µM (active)
OC[C@H](Cc1ccccc1)Nc1nc(Oc2ccc3c(c2)CCC3)nc2c1ncn2Cc1ccc(-c2ccccc2)cc1,18% (inactive),
Nc1ncnc2nc(-c3ccc(N4CCOCC4)nc3)cc(-c3cccc(Br)c3)c12,144% (inactive),
Cc1cc(-c2ccc(CC(=O)Nc3ccc(-c4cccnc4)cc3)cc2)ccn1,,16.6 µM (active)
Cc1ccc(NC(=O)c2cccc(C(C)(C)C#N)c2)cc1Nc1ccc2ncn(C)c(=O)c2c1,,0.187 µM (active)
O=C1[C@H](Cc2ccc(O)cc2)N2C(=O)CCN(C(=O)NCc3ccccc3)[C@H]2CN1Cc1cccc2ccccc12,140% (inactive),
COc1ccc(-c2c(-c3ccc(O)cc3O)n[nH]c2C)cc1,34.5% [at 92.2 µM] (active),

# Assay: Quantitative High-Throughput drug screen in 47 multiple myeloma cell lines against the NCATS MIPE library collection: KHM11_PLB cell viability assay (AID 1918962); further: nearly all actives have a fitted effect of over 35% in size
# Conditions: KHM11 myeloma cell viability, CellTiter-Glo ATP luminescence, 48 h; series mostly up to 45.8 µM; viability, % of DMSO control: at the top concentration
# Procedure, shortened: (§1)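 Steps: seed 500 cells per well; pin-transfer MIPE 4.0 library; incubate 48 h at 37C, 5% CO2, humidified; add CellTiter-Glo, 5 min room temperature; read luminescence.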
Compound,Potency,"viability, % of DMSO control"
O=C1CCCC2=C1C(c1[nH]ncc1Cl)N=C(Nc1nc3ccccc3o1)N2 (configuration not stated),4.18 µM (active),
CC(C)NCC(O)COc1ccc(COCCOC(C)C)cc1 (configuration not stated),,97% (inactive)
Cc1ccc(NC(=O)c2cccc(C(C)(C)C#N)c2)cc1Nc1ccc2ncn(C)c(=O)c2c1,0.166 µM (active),
O=C(C1CC1)N1CC[C@@H](Cn2c(-c3ccc(-c4ccc5occc5c4)cc3)nc3cnccc32)C1,,78.8% (inactive)
COc1ccc(-c2c(-c3ccc(O)cc3O)n[nH]c2C)cc1,,85.4% [at 92.2 µM] (inactive)
CNC(=O)c1ccc(N2C(=S)N(c3ccc(C#N)c(C(F)(F)F)c3)C(=O)C2(C)C)cc1F,,97.3% (inactive)

# Assay: Quantitative High-Throughput drug screen in 47 multiple myeloma cell lines against the NCATS MIPE library collection: JIM3_ECACC cell viability assay (AID 1918963; further: nearly all actives have a fitted effect of over 35% in size)
# Conditions: JIM3 myeloma viability, CellTiter-Glo ATP, 48 h; series mostly up to 45.8 µM; viability, percent of control: at the top concentration
# Procedure, shortened: as §1
Compound,"viability, percent of control",Potency
CCOc1ccn(-c2ccc(F)cc2)c(=O)c1C(=O)Nc1ccc(Oc2ccnc(N)c2Cl)c(F)c1,102% (inactive),
O=c1[nH]c(-c2ccc(C(F)(F)F)cc2)nc2c1CSCC2,103% (inactive),
NCCc1ccc(O)c(O)c1,,18.7 µM (active)
O=S(=O)(N=Cc1c(O)ccc2ccccc12)c1cccs1,,3.32 µM (active)
O=C(O)[C@@H](c1ccc(OCc2ccc3ccccc3n2)cc1)C1CCCC1,98.7% (inactive),
NCCCC(N)(C(=O)O)C(F)F (configuration not stated),,13.2 µM (active)
Nc1nc2c(ncn2COCCO)c(=O)[nH]1,94.8% (inactive),
NS(=O)(=O)c1cc2c(cc1Cl)NC=NS2(=O)=O,106% (inactive),
COc1ccc(-c2oc3cc(OC)ccc3c2C(=O)c2ccc(C#N)cc2)cc1,117% (inactive),
CC(=O)NC(C)c1ccc(Oc2ccc(OC(C)C)cc2)cc1 (configuration not stated),,3.32 µM (active)
COc1cc(F)c(F)c(Nc2ccc(I)cc2F)c1NS(=O)(=O)C1(C[C@H](O)CO)CC1,,18.7 µM (active)
CC(C)NCC(O)COc1ccc(COCCOC(C)C)cc1 (configuration not stated),106% (inactive),
CC(C)(Sc1ccc(CCN(CCCCC2CCCCC2)C(=O)NC2CCCCC2)cc1)C(=O)O,114% (inactive),
CCOC(=O)N1CCC(=C2c3ccc(Cl)cc3CCc3cccnc32)CC1,108% (inactive),
Cc1cnc(Nc2ccc(OCCN3CCCC3)cc2)nc1Nc1cccc(S(=O)(=O)NC(C)(C)C)c1,102% (inactive),
COc1cc(Oc2ccnc3cc(OC)c(OC)cc23)ccc1NC(=O)NC(C)c1nccs1 (configuration not stated),,20.9 µM (active)
Nc1ncnc2nc(-c3ccc(N4CCOCC4)nc3)cc(-c3cccc(Br)c3)c12,,18.7 µM (active)
Cc1cc(-c2ccc(CC(=O)Nc3ccc(-c4cccnc4)cc3)cc2)ccn1,,18.7 µM (active)
Cc1ccc(NC(=O)c2cccc(C(C)(C)C#N)c2)cc1Nc1ccc2ncn(C)c(=O)c2c1,,11.8 µM (active)
O=c1ncn2nc(Sc3ccc(F)cc3F)ccc2c1-c1c(Cl)cccc1Cl,94.3% (inactive),
CCc1ccc(CCOc2ccc(CC3SC(=O)NC3=O)cc2)nc1 (configuration not stated),95.5% (inactive),
NC(=O)c1ccc(-c2nc(-c3ccc4c(c3)OCCO4)c(-c3ccccn3)[nH]2)cc1,69.3% (inactive),
O=C(C1CC1)N1CC[C@@H](Cn2c(-c3ccc(-c4ccc5occc5c4)cc3)nc3cnccc32)C1,,16.6 µM (active)
CNC(=O)c1ccc(N2C(=S)N(c3ccc(C#N)c(C(F)(F)F)c3)C(=O)C2(C)C)cc1F,96.4% (inactive),
